From PubChem BioAssay (EPA / NIEHS)
Activity calls are given as the source filed them. How the source made its calls: active means hit-call score of the fitted dose curve at least 0.9, where 1 is the maximum; inactive means score below 0.9.

Test: CEETOX_H295R_11DCORT: CeeTox H295R High-throughput Steroidogenesis Assay for 11-Deoxycortisol (11DCORT) (AID 2283432);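 on AC50: 11-deoxycortisol secreted into the medium measured by LC-MS/MS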
Details: actives raise or lower the signal
Protocol: CEETOX_H295R is a cell-based, multiplexed-readout assay that uses H295R, a human adrenal gland cell line, with measurements taken at 48 hours after chemical dosing in a 96-well plate.CEETOX_H295R_11DCORT is one of 23 assay component(s) measured or calculated from the CEETOX_H295R assay. It is designed to make measurements of hormone induction, a form of inducible reporter, as detected with absorbance signals by HPLC-MS-MS technology.Data from the assay component CEETOX_H295R_11DCORT was analyzed into 1 assay endpoint. This assay endpoint, CEETOX_H295R_11DCORT, was analyzed with bidirectional fitting relative to DMSO as the negative control and baseline of activity. Using a type of inducible reporter, gain or loss-of-signal activity using HPLC-MS-MS was used to understand synthesis of 11-Deoxycortisol in H295R cell line at 48hr of chemical exposure. To generalize the intended target to other relatable targets, this assay endpoint is annotated to the steroid hormone intended target family, where the subfamily is glucocorticoids.
Cell culture and media preparation procedures were conducted in accordance with OECD Test No. 456 guidelines, with minor modifications. H295R cells (ATCC CRL-2128) were expanded for 5 passages and frozen in batches in liquid nitrogen. Prior to the steroidogenesis assay, H295R cells were thawed and passed at least 4 times. The maximum passage was 10. Cells were maintained in a 1:1 mixture of DMEM/F12 supplemented with 5ml/L ITS+ Premix (BD Bioscience) and 12.5 ml/L Nu-Serum (BD Bioscience). After seeding cells into 96-well plates at 50-60% confluency, cells were allowed to adhere overnight. Prior to chemical testing, culture medium was replaced with 175 uL medium containing 10 uM forskolin to stimulate steroidogenesis for 48 hours. Following prestimulation, forskolin medium was replaced with medium containing test chemical solubilized in DMSO (ensuring a final concentration of 0.1% DMSO). Test chemicals were incubated for 48 hours, then the medium was removed and split into 2 vials containing approximately 75uL each, and stored at -80 C prior to hormone analysis. For steroid quantification, media samples were shipped to OpAns, LLC (Durham, NC) on dry ice, and samples were thawed to room temperature prior to liquid-liquid extraction. Steroid hormones were extracted from media samples using methyl tertbutyl ether (MTBE). An extra derivatization with dansyl chloride was included for estrogen (estrone and estradiol) detection only. Steroid hormones were separated by HPLC, eluted using a reverse phase C18 gradient with electrospray positive ionization, followed by quantification by tandem mass spectrometry (MS/MS). Data were acquired on a MassHunter Workstation Acquisition version B03.01 (Agilent Technologies, Inc.) and processed using MassHunter Quantitative Analysis for QQQ. Accuracy was determined for each hormone analyte from 3 standards to determine upper and lower limits of quantification (ULOQ and LLOQ, respectively) using a 7-point standard curve. Precision and accuracy of the extraction and quantification methods were calculated as the percent relative standard deviation (%RSD) of the spiked standards and percent spiked standard recovered, respectively. The goal was to achieve 100% accuracy (i.e., recover all spiked-in standard at quantification with minimal loss during run time) and good precision (i.e., have %RSD <15% to ensure reproducibility). Test medium was removed following chemical exposure, and cell viability was evaluated in the same wells by MTT. MTT procedures were as follows: after removal of test medium, 500 uL of 0.5 mg/ml of 3-[4,5-dimethylthiazol-2-y]2,5-diphenyltetrazoliumbromide solution was added to the cells. Following a 4-hour incubation at 37 C and 5% CO2 to allow formazan-crystal formation, the MTT solution was removed and blue formazan salt crystals were solubilized using 500uL anhydrous isopropanol with shaking for 20 minutes. […]

Question: With `Cc1cc(C(C)(C)c2ccc(O)c(C)c2)ccc1O` as the compound, how does the AC50 read?
Answer: 5 µM (active)

Question: Which outcome does the source give for `CCC[CH2][Sn]([Cl])([Cl])[CH2]CCC` here?
Answer: inactive

Question: For `CC(C)=CC1C(C(=O)OCc2cccc(Oc3ccccc3)c2)C1(C)C` (centres undefined), which AC50 is on record?
Answer: 29.3 µM (active)

Question: Which AC50 does the source give for `OC(Cc1ccccc1Cl)(Cn1cncn1)C1(Cl)CC1` (centres undefined) here?
Answer: 11.8 µM (active)

Question: With `CCOP(=S)(OCC)O/N=C(\C#N)c1ccccc1` as the compound, how does the AC50 read?
Answer: 82.5 µM (active)

Question: For `Cc1ccccc1OP(=O)(Oc1ccccc1C)Oc1ccccc1C`, which outcome is on record?
Answer: inactive

Question: Which AC50 does the source give for `COC(=O)Nc1cccc(OC(=O)Nc2cccc(C)c2)c1` here?
Answer: 9.94 µM (active)

Question: Which outcome does the source give for `Cc1cc(Cl)ccc1O` here?
Answer: inactive

Question: Which outcome does the source give for `COc1ccc(N)cc1` here?
Answer: inactive

Question: With `O=S1OC[C@@H]2[C@H](CO1)[C@]1(Cl)C(Cl)=C(Cl)[C@@]2(Cl)C1(Cl)Cl` (some centres undefined) as the compound, how does the AC50 read?
Answer: 39.7 µM (active)

Question: For `CC(C)(C)c1ccccc1O`, which outcome is on record?
Answer: inactive

Question: For `CCOCn1c(-c2ccc(Cl)cc2)c(C#N)c(Br)c1C(F)(F)F`, which AC50 is on record?
Answer: 15.3 µM (active)

Question: For `O=[N+]([O-])c1ccc(Nc2ccccc2)cc1`, which outcome is on record?
Answer: inactive

Question: With `CCOP(=O)(OCC)OC(=CCl)c1ccc(Cl)cc1Cl` as the compound, how does the AC50 read?
Answer: 5.43 µM (active)

Question: With `CC(C)(COCC1CO1)COCC1CO1` (centres undefined) as the compound, how does the outcome read?
Answer: inactive

Question: Which outcome does the source give for `CCCCCCCCCCCCN(C)C` here?
Answer: inactive

Question: For `C[C@]12CC[C@@H](O)C[C@@H]1CC[C@@H]1[C@@H]2CC[C@]2(C)C(=O)CC[C@@H]12`, which outcome is on record?
Answer: inactive

Question: Which outcome does the source give for `Oc1cccc(-c2ccccc2)c1` here?
Answer: inactive

Question: With `OC(Cc1ccccc1Cl)(Cn1[nH]cnc1=S)C1(Cl)CC1` (centres undefined) as the compound, how does the outcome read?
Answer: inactive
